Experimental data: PubChem BioAssay (NCATS)
Where “and” joins values, the source holds several entries; their conditions need not be identical. Equal values may be shown once. Inconclusive results are not listed. Where a call stands in place of a potency, no number is given. Calls of active or inactive are those of the source. The call rests on the fitted dose curve; in most records, active means well fitted curve in the direction sought with a large enough effect; inconclusive means small, poorly fitted or top-dose-only effect, or another doubt; inactive means no such curve, though single readings can be large; an effect the other way counts as inactive or inconclusive.

Tests used:
[1] = target: N-terminal Xaa-Pro-Lys N-methyltransferase 1 (Homo sapiens) (UniProt Q9BV86); test: qHTS Assay for Inhibitors of N-terminal methyltransferase 1 (NTMT1): LOPAC validation of the NTMT1 SAHH-coupled ThioGlo3 Assay (AID 1347143);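 further: SAH from peptide methylation measured as thiol fluorescence via SAHH coupling and ThioGlo3; nearly all actives have a fitted effect of over 70% in size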; further: potency means the concentration at half of the fitted maximal effect
N-terminal Xaa-Pro-Lys N-methyltransferase 1 (Homo sapiens), sequence (Q9BV86 whole entry, looked up): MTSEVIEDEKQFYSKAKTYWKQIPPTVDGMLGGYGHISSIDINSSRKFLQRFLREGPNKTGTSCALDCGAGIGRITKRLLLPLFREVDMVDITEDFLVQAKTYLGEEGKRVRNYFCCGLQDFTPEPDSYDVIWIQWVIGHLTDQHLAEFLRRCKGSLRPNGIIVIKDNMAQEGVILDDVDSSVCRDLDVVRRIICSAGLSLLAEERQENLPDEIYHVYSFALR
Outline: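 Recombinant human NTMT1 (125nM) was pre-incubated 1 min at room temperature with compounds over a concentration range, then a mix of 100uM SAM, 10uM SAHH and 15uM ThioGlo3 (concentrations in added reagent) was added. ThioGlo3 fluorescence (ex 340/em 450nm) after 30 min was normalized to the initial reading.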

[2] = system: Zika virus NS2B-NS3 protease (unlinked); test: Optimization of GU AMC qHTS for Zika virus inhibitors: Unlinked NS2B-NS3 protease assay (AID 1347151); further: nearly all actives have a fitted effect of over 80% in size; further: potency means the concentration at half of the fitted maximal effect
Outline: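 Fluorescence read-out (340 nm ex / 450 nm em) of AMC peptide cleavage, taken immediately and after 15 min at room temperature (~20% conversion). Enzyme was the unlinked NS2B–NS3 complex at 25 nM in Tris pH 8.0 buffer.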

[3] = system: Zika virus NS2B-NS3 protease; test: Primary screen GU AMC qHTS for Zika virus inhibitors (AID 1347154); further: nearly all actives have a fitted effect of over 70% in size; further: potency means the concentration at half of the fitted maximal effect
Outline: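 Unlinked Zika NS2B hydrophilic domain–NS3 protease complex at 25 nM in 10 mM Tris-HCl pH 8.0, 0.01% Tween 20, with an AMC peptide substrate. Fluorescence change (340/450 nm) over 15 min at room temperature, normalized to controls, fitted to 4-parameter Hill.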

Furin (Homo sapiens) = Furin (Homo sapiens) (UniProt P09958); test: Furin counterscreen qHTS for Zika virus inhibitors (AID 1347149); further: nearly all actives have a fitted effect of over 70% in size; further: potency means the concentration at half of the fitted maximal effect
Furin (Homo sapiens), sequence (P09958 whole entry, looked up): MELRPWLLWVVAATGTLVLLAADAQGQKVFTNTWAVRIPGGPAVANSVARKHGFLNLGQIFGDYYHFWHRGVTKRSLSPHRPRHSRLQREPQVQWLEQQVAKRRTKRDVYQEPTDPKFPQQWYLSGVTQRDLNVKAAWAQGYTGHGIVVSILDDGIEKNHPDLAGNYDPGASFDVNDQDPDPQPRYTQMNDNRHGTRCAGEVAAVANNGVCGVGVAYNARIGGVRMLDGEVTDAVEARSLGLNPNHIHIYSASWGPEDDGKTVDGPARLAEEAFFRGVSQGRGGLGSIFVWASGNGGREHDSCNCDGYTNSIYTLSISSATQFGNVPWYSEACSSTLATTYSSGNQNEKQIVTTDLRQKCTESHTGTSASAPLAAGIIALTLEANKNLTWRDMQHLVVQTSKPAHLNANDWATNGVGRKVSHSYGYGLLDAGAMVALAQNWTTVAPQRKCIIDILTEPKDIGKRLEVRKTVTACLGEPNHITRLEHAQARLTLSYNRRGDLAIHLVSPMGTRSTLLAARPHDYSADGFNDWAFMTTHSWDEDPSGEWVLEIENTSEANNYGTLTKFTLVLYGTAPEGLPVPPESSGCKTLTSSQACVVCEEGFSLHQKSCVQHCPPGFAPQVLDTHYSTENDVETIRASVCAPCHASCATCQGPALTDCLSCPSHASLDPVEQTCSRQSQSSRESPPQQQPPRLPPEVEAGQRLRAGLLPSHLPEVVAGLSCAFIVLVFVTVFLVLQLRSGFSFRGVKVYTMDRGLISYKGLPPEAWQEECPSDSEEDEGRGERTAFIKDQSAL
Outline: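 Fluorogenic cleavage of BOC-RVRR-AMC (2 microM final, Km ~15 µM) was monitored (ex 340, em 450 nm) at 37C after 15 min RT preincubation of 5 nM furin with compounds in HEPES pH 7.0 buffer with CaCl2 and Triton X-100. Percent inhibition was fitted to a 4-parameter Hill curve.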

[4] = system: Zika virus NS2B-NS3 protease (unlinked complex); test: Confirmatory screen GU AMC qHTS for Zika virus inhibitors (AID 1347153); further: nearly all actives have a fitted effect of over 70% in size
Outline: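 Noncovalent NS2B hydrophilic domain/NS3 protease complex (25 nM) in 10 mM Tris-HCl pH 8.0, 0.01% Tween 20 was preincubated 15 min at room temperature with compounds. Then 10 µM AMC substrate (Km 18.3 µM) was added; fluorescence was read over 15 min and fitted to a 4-parameter Hill equation.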

[5] = system: Zika virus NS2B-NS3 protease (linked construct); test: Confirmatory screen NINDS AMC qHTS for Zika virus inhibitors (AID 1347152); further: nearly all actives have a fitted effect of over 70% in size; further: potency means the concentration at half of the fitted maximal effect
Outline: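 Linked NS2B-NS3 1 nM, Tris pH 8.0/0.01% Tween 20; cpd 15 min RT dark; + Nle-KRR-AMC 10 µM (Km 18.3 µM); read 0 and 15 min, 340/450 nm; %inh vs controls, 4-param Hill.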

[6] = Confirmatory screen GU Rhodamine qHTS for Zika virus inhibitors qHTS (AID 1347157); conditions: purified enzyme assay, Rhodamine110 substrate fluorescence, 15 min
Outline: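 Noncovalent NS2B hydrophilic domain/NS3 protease complex (25 nM final) in 10 mM Tris-HCl pH 8.0, 0.01% Tween 20, preincubated 15 min with compounds (up to 114 microM), then 1.5 microM Rhodamine110 substrate. Fluorescence change over 15 min fitted to 4-parameter Hill.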

[7] = ZIKV-mCherry secondary qHTS for Zika virus inhibitors (AID 1347158); further: top concentration of the series differs between compounds
Outline: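 Vero, 5,000 cells/well, o/n 37 °C; cpd pin-transferred in DMSO; ZIKV-mCherry MOI 1, 48-72 h 37 °C; 32% PFA stock fix, Hoechst; imaged 10x DAPI/mCherry; mCherry+ threshold 450 RFU; % infection.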

[8] = qHTS of pediatric cancer cell lines to identify multiple opportunities for drug repurposing: Confirmatory screen for TC32 cells (AID 1347118);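 further: potency means the concentration at half of the fitted maximal effect; cells exposed to compound for 48 h before the read; nearly all actives have a fitted effect of over 65% in size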
Outline: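 Luminescent CellTiter-Glo read-out of metabolically active TC32 cells after 48 h compound exposure. Primary: MIPE 11-point, 0.78 nM–46 µM; NPC 8-point, 0.59 nM–46 µM. Confirmatory: 11-point dilutions.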

[9] = qHTS of pediatric cancer cell lines to identify multiple opportunities for drug repurposing: Confirmatory screen for MG 63 (6-TG R) cells (AID 1347119); further: nearly all actives have a fitted effect of over 55% in size; further: potency means the concentration at half of the fitted maximal effect
Outline: (§1)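 Viability after 48 h compound treatment at 37C, 500-1,000 cells/well, read as ATP luminescence with CellTiter-Glo. Primary screens used 11-point (MIPE, 0.78 nM-46 µM) or 8-point (NPC, 0.59 nM-46 µM) final concentrations; follow-up screens used 11-point dilutions.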

[10] = qHTS of pediatric cancer cell lines to identify multiple opportunities for drug repurposing: Confirmatory screen for Rh41 cells (AID 1347123); further: potency means the concentration at half of the fitted maximal effect; nearly all actives have a fitted effect of over 60% in size
Outline: as §1

[11] = qHTS of pediatric cancer cell lines to identify multiple opportunities for drug repurposing: Confirmatory screen for RD cells (AID 1347124);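 further: potency means the concentration at half of the fitted maximal effect; cells exposed to compound for 48 h before viability readout; nearly all actives have a fitted effect of over 65% in size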
Outline: as §1

[12] = qHTS of pediatric cancer cell lines to identify multiple opportunities for drug repurposing: Confirmatory screen for Saos-2 cells (AID 1347127); further: potency means the concentration at half of the fitted maximal effect; nearly all actives have a fitted effect of over 60% in size
Outline: as §1

[13] = qHTS of pediatric cancer cell lines to identify multiple opportunities for drug repurposing: Confirmatory screen for OHS-50 cells (AID 1347128);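 further: potency means the concentration at half of the fitted maximal effect; compound exposure lasted 48 h at 37 degrees C; nearly all actives have a fitted effect of over 55% in size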
Outline: as §1

For `NNc1nncc2ccccc12`, the Potency [1] was 79.4 µM (active) and the Potency [2] was “inactive”.
For `Nc1nc(N)c(N=O)c(OCC2CCCCC2)n1`, the Potency [1] was “inactive”, the Potency [2] was “inactive” and the Potency [3] was “inactive”.
With `C[C@@H](c1ncncc1F)[C@](O)(Cn1cncn1)c1ccc(F)cc1F` the Potency [1] was “inactive” and the Potency [2] was “inactive”.
With `C[C@H](Cc1ccc(O)c(O)c1)[C@@H](C)Cc1ccc(O)c(O)c1` the Potency [1] was 10 µM (active) and the Potency [2] was 9.47 µM (active).
With `CN(C)C(=O)[C@H](O)[C@H](Cc1ccccc1)NC(=O)c1cc2cc(Cl)ccc2[nH]1` the Potency [1] was “inactive”, the Potency (Furin (Homo sapiens)) was “inactive” and the Potency [2] was 26.7 µM (active). For the same compound, the Potency [4] was “inactive”.
In the case of `CC(=O)N1CCN(c2ccc(OC[C@H]3CO[C@](Cn4ccnc4)(c4ccc(Cl)cc4Cl)O3)cc2)CC1`, the Potency [1] is reported as 50.1 µM (active) and the Potency [2] is reported as “inactive”.
With `Cc1cc(O)c2c(c1)C(=O)c1cc(O)cc(O)c1C2=O` the Potency [1] was 17.8 µM (active), the Potency [2] was 15 µM (active) and the Potency [3] was “inactive”.
For `O=C(O)c1cccnc1Nc1cccc(C(F)(F)F)c1`, the Potency [1] was “inactive”, the Potency [2] was “inactive” and the Potency [3] was “inactive”.
For `NCCCCNCCCN`, the Potency [1] was “inactive” and the Potency [2] was “inactive”.
In the case of `Cc1nc(-c2ccc(OCC(C)C)c(C#N)c2)sc1C(=O)O`, the Potency (Furin (Homo sapiens)) is reported as 24.1 µM (active), the Potency [4] is reported as “inactive” and the Potency [3] is reported as 21.5 µM (active).
In the case of `Cc1cccc(-c2[nH]ncc2-c2ccc3ncccc3n2)n1`, the Potency [1] is reported as “inactive”, the Potency [2] is reported as “inactive” and the Potency [3] is reported as “inactive”.
In the case of `CC(=O)NC[C@H]1CN(c2ccc(N3CCOCC3)c(F)c2)C(=O)O1`, the Potency [1] is reported as “inactive”, the Potency [2] is reported as “inactive” and the Potency [3] is reported as “inactive”.
In the case of `O=C(O)c1cn(-c2ccc(F)cc2)c2cc(N3CCNCC3)c(F)cc2c1=O`, the Potency (Furin (Homo sapiens)) is reported as 24.1 µM (active) and the Potency [5] is reported as 24.1 µM (active) and 27.1 µM (active).
In the case of `Oc1ccc2ccccc2c1SSc1c(O)ccc2ccccc12`, the Potency [1] is reported as 35.5 µM (active) and the Potency [2] is reported as 10.6 µM (active).
With `O=Nc1c(-c2c(O)[nH]c3cc(Br)ccc23)[nH]c2ccccc12` the Potency [1] was 14.1 µM (active).
With `CNC[C@H](O)c1ccc(O)c(O)c1` the Potency [1] was “inactive”, the Potency [2] was “inactive” and the Potency [3] was “inactive”.
For `O=c1c(O)c(-c2ccc(O)cc2O)oc2cc(O)cc(O)c12`, the Potency (Furin (Homo sapiens)) was “inactive”, the Potency [2] was 11.9 µM (active) and the Potency [6] was 20 µM (active). For the same compound, the Potency [7] was “inactive”.
For `CCc1nc(N)nc(N)c1-c1ccc(Cl)cc1`, the Potency [8] was 2.93 µM (active), the Potency [9] was “inactive” and the Potency [10] was 10.4 µM (active). For the same compound, the Potency [11] was 9.27 µM (active), the Potency (Furin (Homo sapiens)) was “inactive” and the Potency [2] was “inactive”. For the same compound, the Potency [5] was “inactive” and the Potency [4] was “inactive”.
In the case of `Cc1c(OCC(F)(F)F)ccnc1CS(=O)c1nc2ccccc2[nH]1` (stereo not given), the Potency [1] is reported as 50.1 µM (active), the Potency [5] is reported as “inactive” and the Potency [4] is reported as “inactive”.
For `O=c1c(O)c(-c2cc(O)c(O)c(O)c2)oc2cc(O)cc(O)c12`, the Potency [1] was 5.01 µM (active), the Potency (Furin (Homo sapiens)) was “inactive” and the Potency [2] was 21.2 µM (active). For the same compound, the Potency [3] was 9.61 µM (active), the Potency [6] was 17.8 µM (active) and the Potency [7] was “inactive”.
In the case of `C[C@@H](N)C1CCC(C(=O)Nc2ccncc2)CC1` (stereo not given in full), the Potency [1] is reported as “inactive” and the Potency [2] is reported as “inactive”.
For `O=C(c1ccccc1)c1ccc2n1CCC2C(=O)O` (stereo not given), the Potency [1] was “inactive”, the Potency [2] was “inactive” and the Potency [3] was “inactive”.
In the case of `CC(=O)O[C@H]1C(=O)[C@@]2(C)C([C@H](OC(=O)c3ccccc3)[C@]3(O)C[C@H](OC(=O)[C@H](O)[C@@H](NC(=O)c4ccccc4)c4ccccc4)C(C)=C1C3(C)C)[C@]1(OC(C)=O)CO[C@@H]1C[C@@H]2O` (stereo not given in full), the Potency [8] is reported as 0.0104 µM (active), the Potency [9] is reported as 0.0131 µM (active) and the Potency [10] is reported as 0.0104 µM (active). For the same compound, the Potency [12] was 0.0233 µM (active) and the Potency [13] was 0.0208 µM (active).
In the case of `O=C1NC(=O)C(c2ccccc2[N+](=O)[O-])=C1Nc1ccc(O)c(Cl)c1`, the Potency [1] is reported as 28.2 µM (active), the Potency [2] is reported as “inactive” and the Potency [3] is reported as “inactive”.
In the case of `CCOC(=O)C1=C(O)C(=O)N(Cc2ccccc2)C1`, the Potency [1] is reported as “inactive”, the Potency [2] is reported as “inactive” and the Potency [3] is reported as “inactive”.
With `CC1(C)NC(=O)N(c2ccc([N+](=O)[O-])c(C(F)(F)F)c2)C1=O` the Potency [1] was “inactive”, the Potency [2] was “inactive” and the Potency [3] was “inactive”.
For `Clc1ccc2c(N3CCN(CCCN4CCN(c5ccnc6cc(Cl)ccc56)CC4)CC3)ccnc2c1`, the Potency [1] was 50.1 µM (active), the Potency [2] was “inactive” and the Potency [3] was “inactive”.
In the case of `NC(=NCc1ccccc1)NC(=O)c1nc(Cl)c(N)nc1N`, the Potency [1] is reported as 56.2 µM (active), the Potency [2] is reported as 26.7 µM (active) and the Potency [3] is reported as “inactive”.
For `S=c1nc[nH]c2nc[nH]c12`, the Potency (Furin (Homo sapiens)) was “inactive” and the Potency [2] was “inactive”.
For `O=c1ccc2ccc(O)c(O)c2o1`, the Potency [1] was 39.8 µM (active), the Potency [2] was “inactive” and the Potency [3] was “inactive”.
In the case of `CC(C)c1ccc2c(c1)c(SC(C)(C)C)c(CC(C)(C)C(=O)O)n2Cc1ccc(Cl)cc1`, the Potency [1] is reported as “inactive”, the Potency [2] is reported as 1.34 µM (active) and the Potency [3] is reported as “inactive”.
In the case of `COc1ccccc1N1CCN(CCN(C(=O)C2CCCCC2)c2ccccn2)CC1`, the Potency [1] is reported as “inactive” and the Potency [2] is reported as “inactive”.
In the case of `COc1cc2c(cc1OC)C1CC(=O)C(CC(C)C)CN1CC2` (stereo not given), the Potency [1] is reported as “inactive”, the Potency (Furin (Homo sapiens)) is reported as 27.1 µM (active) and the Potency [5] is reported as “inactive”. For the same compound, the Potency [4] was “inactive” and the Potency [3] was “inactive”.
In the case of `COc1c2occc2cc2ccc(=O)oc12`, the Potency (Furin (Homo sapiens)) is reported as “inactive”.
In the case of `N[C@@H](Cc1cc(I)c(Oc2cc(I)c(O)c(I)c2)c(I)c1)C(=O)O`, the Potency (Furin (Homo sapiens)) is reported as “inactive”, the Potency [6] is reported as 6.1 µM (active) and the Potency [7] is reported as “inactive”.
